Assay results: PubChem BioAssay AID463173 (ICCB-Longwood Screening Facility, Harvard Medical School, 2010)
Hit rate of the full screen: of about 52,000 compounds, about 4,300 (8.3%) were called active. What follows is part of a selection rich in actives, with near analogues and random picks from the rest. Unmarked numbers belong to inactive results. Cut-off read from the data, not from the text of the source: active = survival mostly below about 52% (no sharp cut-off); inactive = mostly above about 56%.

The compounds below were run on DeltatarO mutant (assay: growth inhibition of S. aureus wild type versus tarO mutant, primary screen, teichoic acid synthesis inhibitors, RN4220, OD600 (AID 463173)). Conditions: OD600, 18 h, hits give low values, screened at 18.75 µg/mL (by protocol).
`O=C(O)Cn1nnnc1SCC(=O)Nc1ccc(F)cc1F` was tested, and the survival was 75%.
Compound `O=C(CO)N/N=C\c1c(F)cccc1Cl` has a survival of 51%.
With `Cc1ccc(C)c(-c2[nH]c3c(c2-c2c(-n4cccc4)n(C)c(=O)n(C)c2=O)c(=O)n(C)c(=O)n3C)c1` the survival was 64%.
In the case of `COc1cc(-c2noc(-c3ccc(NCCc4ccccc4)c([N+](=O)[O-])c3)n2)cc(OC)c1OC`, the survival is reported as 66%.
For `CC1CCc2nc3ncn(Cc4ccccc4C#N)c(=O)c3cc2C1` (configuration not stated), the survival was 81%.
`COc1ccc(CNC(=O)C2CCN(S(=O)(=O)c3cccc(-c4noc(C)n4)c3)CC2)cc1` gave a survival of 92%.
Compound `O=C(CSc1nnc(-c2ccc([N+](=O)[O-])cc2)o1)Nc1ccccc1` has a survival of 81%.
`O=C(O)c1ccc(N2CCOCC2)cc1` was tested, and the survival was 80%.
In the case of `CC(NC(=O)c1ccc2c(c1)CCN2S(=O)(=O)c1ccc(Cl)cc1)c1ccccc1` (configuration not stated), the survival is reported as 67%.
With `CCOC(=O)C1CCN(S(=O)(=O)c2cc3c4c(c2)CC(=O)N4CCC3)CC1` the survival was 83%.
`Cc1ccc(Cl)cc1-n1ncc2c(NCCc3ccccc3)ncnc21` was tested, and the survival was 60%.
`CC(C)Cn1cc(NC(=O)N2CCN(c3ccc(F)cc3)CC2)c2ccccc2c1=O` was tested, and the survival was 99%.
`CCN1CCN(Cc2c(O)ccc3c(=O)c(Oc4ccccc4C(C)C)c(C(F)(F)F)oc23)CC1` was tested, and the survival was 51% (active).
Compound `CCOC(=O)c1c(NC(=O)c2cc(-c3ccc(Cl)cc3)on2)sc(C)c1C` has a survival of 68%.
Compound `CC(C)(Cc1nc2ccccc2[nH]1)c1nc2ccccc2[nH]1` has a survival of 97%.
For `Cc1cc(C)cc(Nc2ncnc3sc4c(c23)CCCC4)c1`, the survival was 0% (active).
Compound `COc1cc(NC(=O)c2cc(-c3ccc(Cl)c(Cl)c3)on2)cc(OC)c1OC` has a survival of 111%.
For `CCOC(=O)c1ccc(-n2c(-c3ccc(C)cc3)c(C)n3c4c(=O)n(C)c(=O)n(C)c4nc23)cc1`, the survival was 75%.
For `Cc1ccc(C2=Nc3ccccc3N(CC(=O)NCc3ccc(F)cc3)C(=O)C2)cc1C`, the survival was 90%.
`COc1cccc(CNC(=O)CCC(=O)N2CC3CCCN3c3ccccc32)c1` (configuration not stated) showed a survival of 66%.
With `COc1ccccc1CNC(=O)CCn1cnc2ccccc2c1=O` the survival was -5% (active).
For `CCCSc1ncc(Cl)c(C(=O)N2CCN(c3cccc(Cl)c3)CC2)n1`, the survival was 40% (active).
For `Cn1c(=O)cc(SCC(=O)NCc2ccc(F)cc2)c2ccc(Cl)cc21`, the survival was 91%.
For `COc1ccc2[nH]c(=O)c(CN(C(=O)Nc3ccccc3)C3CCCC3)cc2c1`, the survival was 78%.
With `COc1ccc(CNC(=O)Cn2c(=O)cc(-c3ccccc3)c3c(C)nn(C)c32)cc1` the survival was 67%.
In the case of `Cc1cccc(-c2nc(CN3CCCC(C(=O)N4CCN(c5cc(Cl)ccc5C)CC4)C3)c(C)o2)c1` (configuration not stated), the survival is reported as 68%.
`Cc1ccc(C(=O)N(Cc2ccco2)Cc2ccco2)cc1` showed a survival of 61%.
`O=C(COc1ccccc1)Nc1nnc(S(=O)(=O)N2CCCCCC2)s1` gave a survival of 79%.
With `CCOc1ccccc1NC(=O)C1=C(C)Nc2ncnn2C1c1cccs1` (configuration not stated) the survival was 37% (active).
For `COC(=O)c1cc(NC(=O)CCc2c(C)nc3c4c(C)cc(C)nc4nn3c2C)cc(C(=O)OC)c1`, the survival was 56% (active).
Compound `CCn1c2ccccc2c2cc(NC(=O)COc3ccc(C)c(C)c3)ccc21` has a survival of 119%.
Compound `CCCCN(CC)C(=O)CSc1nc2n[nH]c(C)c2c(=N)n1-c1cccc(C)c1` has a survival of 88%.
`CCc1cccc(NS(=O)(=O)c2ccc3c(c2)n(C)c(=O)c(=O)n3C)c1` was tested, and the survival was 73%.
For `CCOC(=O)CSc1nc2cc3c(cc2c(=O)n1CCCCCC(=O)NCc1ccc(OC)cc1)OCO3`, the survival was 72%.
`CC(C)CC(=O)n1nc(-c2cccnc2)nc1NCc1ccc(F)cc1` was tested, and the survival was 89%.
For `CCOC(=O)c1cnc2c(ccc3ccccc32)c1Nc1ccc(OC)cc1OC`, the survival was 8% (active).
Compound `CCOc1ccc(S(=O)(=O)N(CC(=O)N2CCCCC2)c2ccccc2)cc1` has a survival of 60%.
`COc1cccc(NC(=O)CSc2nnc3scc(-c4ccc(Cl)cc4)n23)c1` showed a survival of 52%.
Compound `CCOC(=O)c1c(C)c(-c2ccccc2)n(CC(=O)Nc2ccc(OCC)cc2)c1C` has a survival of 73%.
`O=C1CCN(Cc2ccccc2)C(=S)N1` was tested, and the survival was 49% (active).
In the case of `CC(C)(C)Sc1ccc(SC#N)s1`, the survival is reported as 1% (active).
For `Cc1nn(C(=O)c2ccc(Cl)cc2)c(C)c1S(=O)(=O)N1CCOCC1`, the survival was 91%.
With `O=C(CSc1oc(-c2ccccc2)nc1S(=O)(=O)c1ccc(Br)cc1)c1ccccc1` the survival was 58%.
With `Cc1cc(N2CCN(C)CC2)nc2ccc(NC(=O)Nc3ccccc3Br)cc12` the survival was 84%.
In the case of `Cc1cccc(-n2c3nc(=O)n(C)c(=O)c-3cc3ccc(Cl)cc32)c1C`, the survival is reported as 81%.
With `Cc1cc(C)cc(NC(=O)C(=O)NCC(c2cccnc2)N2CCN(c3ccccc3)CC2)c1` (configuration not stated) the survival was 56%.
With `CCOc1ccc(CCNC(=O)Cn2ccc3cc(S(=O)(=O)N4CCCCC4)ccc32)cc1` the survival was 102%.
